# Results filed as inconclusive are left out. A number with no mark means an inactive call. Activity calls are given as the source filed them. Calls follow the shape of the dose curve; as a rule, active = well fitted inhibition curve with a large enough effect; inconclusive = small, poorly fitted or top-dose-only effect; inactive = flat fitted curve, though single readings scatter.
# Test system: N140
# Assay: qHTS profiling for inhibitors of Plasmodium falciparum proliferation (AID 504749); also: nearly all actives have a fitted effect of over 60% in size;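 as to activity, negative = inhibition: 0% = DMSO vehicle and full inhibition = artemisinin control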
# Conditions: P. falciparum in erythrocytes, SYBR Green DNA, 72 h; series mostly up to 28.7 µM; activity, negative = inhibition: at the top concentration
# In short: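 Parasite proliferation within erythrocytes, 72 h exposure. Endpoint: SYBR Green I fluorescence after overnight lysis at room temperature. Controls: 0.29 uM artemisinin, DMSO.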
# Potency is read from the fitted curve at half-maximal effect.
SMILES,"activity, negative = inhibition",Potency
O=C(O)CCCCC(=O)O,0.287%,
CCOC(=O)n1ccn(C)c1=S,15.4% [at 12.8 µM],
COc1cc(NS(C)(=O)=O)ccc1Nc1c2ccccc2nc2ccccc12,,2 µM (active)
C[C@]12CC[C@@H]3c4ccc(O)cc4CC[C@H]3[C@@H]1CC[C@@H]2O,1.26%,
NCCC(O)(P(=O)(O)O)P(=O)(O)O,11.7%,
CCN1CCC[C@H]1CNC(=O)c1c(OC)ccc(Br)c1OC,-27.2%,
CCN1CCN(c2cc3c(cc2F)c(=O)c(C(=O)O)cn3C2CC2)CC1,-5.01%,
CN1C2CCC1CC(OC(=O)c1c[nH]c3ccccc13)C2 (stereo not given),17.8%,
Oc1c(Cl)cc(Cl)cc1Sc1cc(Cl)cc(Cl)c1O,7.77%,
CC(=O)Oc1ccc(C(=C2CCCCC2)c2ccc(OC(C)=O)cc2)cc1,19.6%,
CC(=O)OCC(=O)NCCCOc1cccc(CN2CCCCC2)c1,3.98%,
CC(C)NC[C@@H](O)COc1cccc2ccccc12,,12.6 µM (active)
CCN(CC)C(=O)N1CCN(C)CC1,-3.65% [at 12.8 µM],
Nc1ccc(/C=C/c2ccc(N)cc2S(=O)(=O)O)c(S(=O)(=O)O)c1,5.38%,
CCN1CCCC1=O,17.2%,
CCN(CC)CCNC(=O)COc1ccc(Cl)cc1,,12.6 µM (active)
Cc1c(F)c(N2CCNC(C)C2)cc2c1c(=O)c(C(=O)O)cn2C1CC1 (stereo not given),-1.96%,
CC(C)(Oc1ccc(Cl)cc1)C(=O)O,2.43%,

SMILES,"activity, negative = inhibition",Potency
CCCCC1=NC2(CCCC2)C(=O)N1Cc1ccc(-c2ccccc2-c2nn[nH]n2)cc1,-17.6%,
CCCCCCCCCCCCCCCCOP(=O)([O-])OCC[N+](C)(C)C,3.45%,
C#C[C@]1(OC(C)=O)CC[C@H]2[C@@H]3CCC4=C[C@@H](OC(C)=O)CC[C@@H]4[C@H]3CC[C@@]21C,-18.4%,
CCCn1c(=O)[nH]c(=O)c2[nH]cnc21,19.6%,
CC(O)C(=O)O (stereo not given),-9.38%,
CCCCc1nc(Cl)c(CO)n1Cc1ccc(-c2ccccc2-c2nn[nH]n2)cc1,,12.6 µM (active)
O=C(OCCOCCO)c1ccccc1Nc1cccc(C(F)(F)F)c1,22.2% [at 12.8 µM],
c1ccc(-c2ccc(C(c3ccccc3)n3ccnc3)cc2)cc1 (stereo not given),,7.08 µM (active)
Cc1cccn2c(=O)c(-c3nnn[nH]3)cnc12,16%,
NCCc1ccn[nH]1,18.7% [at 12.8 µM],
CN1C(CCl)Nc2cc(Cl)c(S(N)(=O)=O)cc2S1(=O)=O (stereo not given),-9.71%,
COc1cc(C(=S)N2CCOCC2)cc(OC)c1OC,6.13%,
C[C@H]1[C@H](NC(=O)/C(=N/OC(C)(C)C(=O)O)c2csc(N)n2)C(=O)N1S(=O)(=O)O (stereo in doubt),14.9% [at 12.8 µM],
NCCCC[C@H](N[C@@H](CCc1ccccc1)C(=O)O)C(=O)N1CCC[C@H]1C(=O)O,3.25% [at 12.8 µM],
CC(C)(CO)[C@@H](O)C(=O)NCCCO,9.63%,
Cc1ccnc(NS(=O)(=O)c2ccc(N)cc2)n1,11.2% [at 12.8 µM],
Nc1ccc(C(=O)O)cc1,-3.44%,

# Source: PubChem BioAssay (NCATS)
